High-throughput results as filed in PubChem BioAssay.
PfHsp90 yeast 2: growth inhibition of yeast expressing Plasmodium Hsp90 | AID 504621 | 0.32% of 310,000 active | inhibition, % at 9.4 µM | S. cerevisiae expressing PfHsp90, BacTiter-Glo ATP, 48 h; yeast lacking PDR1 and PDR3 efflux regulators;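 active = every replicate shows inhibition above about 80%, whatever the replicate mean, limit read from the data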
TIM10 inh: growth inhibitors of TIM10 yeast strain; S. cerevisiae TIM10 strain growth, BacTiter-Glo luminescence, 24 h; inhibition, % at 10 µM; 1.4% of 330,000 active;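 active = inhibition of 40% or more at the single tested concentration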;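 also: wild-type TIM10 isogenic control strain grown at permissive 25 °C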
SKKanGAS inh: inhibitors of SKKanGAS S. pyogenes growth in kanamycin (SK-promoter or general growth effect) | 1.3% of 300,000 active | BacTiter-Glo, 6 h | inhibition, % at 7.5 µM;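 active = mean replicate score, as percent of positive control median, at least 50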;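 also: strain carries kanamycin resistance gene driven by streptokinase promoter and grows in 40 µg/ml kanamycin; loss of luminescence reflects streptokinase promoter inhibition or plain growth inhibition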
tim23-1 inh: growth inhibitors of tim23-1 mutant yeast; S. cerevisiae tim23-1 growth, BacTiter-Glo luminescence, 24 h; inhibition, % at 20 µM; 1.3% of 330,000 active; AID 463212;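 active = growth inhibition of the mutant yeast at or above 50%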;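 also: temperature-sensitive mutant grown at 25 °C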
tim10-1 inh: growth inhibitors of tim10-1 mutant yeast; S. cerevisiae tim10-1 ts strain growth, BacTiter-Glo, 24 h; inhibition, % at 20 µM; 2.2% of 330,000 active;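 active = inhibition of at least 40%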;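 also: mutant grown at 25 °C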
NALP3 yeast inh: blocks the NALP3 inflammasome reconstituted in yeast; Yeast reconstituted NLRP3/ASC/caspase-1, beta-gal luminescence, 24 h; inhibition, % at 10 µM; 0.39% of 330,000 active;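 active = inhibition of 50% or more; inactive = inhibition below 50%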
TIM10 conf: confirmation of TIM10 yeast growth inhibitors; shares compounds with TIM10 inh; S. cerevisiae tim10 strain growth, BacTiter-Glo luminescence, 24 h; inhibition, % at 10 µM; 63% of 4,600 active;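 active = inhibition of yeast growth at or above a set limit in either of two replicates at 10 µM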; also: this counterscreen used the strain with wild-type TIM10
Each line names hits and unclear results; the compound was inactive in the other large screens (follow-up assays come after a bar, where shown). Most compounds without a hit are left out; they make up all but 4.6% or so of the library.

CC(=O)Nc1ccc(S(=O)(=O)NCCC(=O)OCC(=O)c2cccc(Br)c2)cc1	none (no result: PfHsp90 yeast 2, SKKanGAS inh)
COc1cc(OC)c(C(=O)Oc2ccc3c(c2)OCO3)cc1OC	none
Cc1ccccc1NS(=O)(=O)c1ccc(NC(=O)CSCc2ccc(Br)cc2)cc1	TIM10 inh 41 | TIM10 conf inactive
CNc1ncc(C(=O)c2ccc(Cl)c(Cl)c2)s1	TIM10 inh 55 | TIM10 conf inactive
Cc1ccc2nc(/C(C#N)=C\c3ccc([N+](=O)[O-])o3)[nH]c2c1	PfHsp90 yeast 2 105, TIM10 inh 84, SKKanGAS inh 89 | TIM10 conf 95
COC(=O)c1cc2ccccc2c(-c2c(OC)c(C(=O)OC)cc3ccccc23)c1OC	TIM10 inh 44 (no result: PfHsp90 yeast 2) | TIM10 conf 30
CN(C(=O)c1cnc(N2CCN(c3ncccn3)CC2)c2ccccc12)c1ccc(Cl)cc1	TIM10 inh 52 | TIM10 conf 28
Cc1c(Cl)ccc(S(=O)(=O)NCCCn2ccnc2)c1Cl	none
CC(NC(=O)C12CC3CC(C)(CC(C)(C3)C1)C2)c1ccncc1 (stereo unspecified)	none
Cn1cc(CN2CCc3c([nH]c4ccccc34)C2C(C)(C)C)cn1 (stereo unspecified)	none
CCOC(=O)N/N=C/c1c(C)c(C(=O)c2ccc(F)cc2)n2ccccc12	TIM10 inh 44 | TIM10 conf 32
S=c1[nH]c(-c2ccccc2)cn1-c1ccccc1	TIM10 inh 46 | TIM10 conf 49
Cc1n(-c2ccccc2)c2ccc(Cl)cc2[n+]1CCO	none
S=C(NCc1ccco1)Nc1ccc(Cl)c(Cl)c1	TIM10 inh 46 | TIM10 conf inactive
CCc1ccccc1NC(=S)N(Cc1cccs1)C1CCCC1	TIM10 inh 40 | TIM10 conf inactive
CC(C)N(Cc1nccn1C)C(=O)c1cc(COc2ccc(-n3cncn3)cc2)on1	none
COCC(C)n1c(C)cc(C(=O)COC(=O)C2=NN(c3ccccc3)C(=O)CC2)c1C (stereo unspecified)	none (no result: PfHsp90 yeast 2)
COC(=O)Nc1ccc(S(=O)(=O)NNC(=O)c2c(O)c3ccccc3n(C)c2=O)cc1	none
C=C1C(=O)O[C@H]2C[C@H]1[C@@H](OC(C)=O)C/C(C)=C/CC/C(C)=C\CC[C@]2(C)O	none (no result: TIM10 inh, SKKanGAS inh, tim23-1 inh, tim10-1 inh, NALP3 yeast inh)
Cc1cnc(C)c(N2CCN(Cc3nc(-c4ccccc4)no3)CC2)n1	none
CCOC(=O)CCCCC1C(CCCC(=O)OCC)C=NN1C (stereo unspecified)	none (no result: TIM10 inh, SKKanGAS inh, tim23-1 inh, tim10-1 inh, NALP3 yeast inh)
O=C(NC12CC3CC(CC(C3)C1)C2)c1ccc(-c2ccc(Br)cc2)o1	TIM10 inh 49, SKKanGAS inh 56 | TIM10 conf 54
O=C(Cc1cccc(NC(=O)C2CCN(C(=O)C3CCCCC3)CC2)c1)Nc1cccc(C(=O)N2CCCC2)c1	none (no result: SKKanGAS inh)
COc1cccc2cc(C(C)=O)oc12	none
CC1CN(C(=O)N2CCCCC2)CCN1C(=O)N1CCCCC1 (stereo unspecified)	none
O=C(/C=C/c1ccc(Br)cc1)c1ccc(NC2=NCCCS2)cc1	TIM10 inh 52 | TIM10 conf inactive
O=S(=O)(NCc1ccc2c(c1)OCO2)c1ccc2oc3ccccc3c2c1	TIM10 inh 49 (no result: PfHsp90 yeast 2) | TIM10 conf 35
O=C(COc1ccc(Cl)cc1)Nc1ccc2c(c1)CCC2	TIM10 inh 41 | TIM10 conf inactive
CN1CCN(C(=S)c2cn(Cc3ccc(F)cc3)c3ccccc23)CC1	none
COc1ccc2oc(=O)c(-c3csc(Nc4ccc(O)cc4)n3)cc2c1	TIM10 inh 41, SKKanGAS inh 104 | TIM10 conf inactive
O=C(CN1CCN(c2nc(-c3ccc(Cl)cc3)cs2)CC1)NCc1ccco1	TIM10 inh 42 (no result: PfHsp90 yeast 2) | TIM10 conf 29
COc1ccc(-n2c(-c3ccc(Cl)cc3)c[n+]3c2CCc2ccccc2-3)cc1	none
COCCCNc1nc2ccccc2nc1NS(=O)(=O)c1cccc(C)c1	none
CCNC(=S)N/N=C/c1cn(Cc2ccc(F)cc2)c2ccccc12	TIM10 inh 43 | TIM10 conf 51
O=C(COc1ccc(Cl)cc1Cl)NNC(=O)c1cccnc1	none
O=C(CCSc1nc(-c2ccco2)cc(C(F)(F)F)n1)N1CCN(c2ccccn2)CC1	TIM10 inh 40 | TIM10 conf 32
CC1CCN(C(=S)c2cn(Cc3ccc(F)cc3)c3ccccc23)CC1	TIM10 inh 55 | TIM10 conf 38
Cc1c(N(C(=O)c2ccccn2)C2(C(=O)NC3CCCC3)CCCCC2)c(=O)n(-c2ccccc2)n1C	none
O=C(CNS(=O)(=O)c1ccc(Br)s1)NCC1COc2ccccc2O1 (stereo unspecified)	TIM10 inh 61 (no result: PfHsp90 yeast 2) | TIM10 conf 49
CSc1ccc(C(=O)C2CCCN(C(=O)c3ccc4c(c3)no[n+]4[O-])C2)cc1 (stereo unspecified)	TIM10 inh 46 | TIM10 conf 35
O=C1C(=O)c2ccccc2C([O-])=C1[n+]1ccccc1	none
O=C1C(NS(=O)(=O)c2cccs2)=C(N2CCOCC2)C(=O)c2ccccc21	none
NNC(=O)CSc1c(-c2ccccc2)c2cc(Cl)ccc2[nH]c1=O	none
Cc1cc(/C=C\c2ccccc2)nc2ccccc12	TIM10 inh 53 | TIM10 conf 62
CCN(CC)C(=O)CNC(=S)N(CCCN1CCOCC1)Cc1cccs1	none
N=c1oc2ccccc2cc1C(=O)Nc1cccc(F)c1	TIM10 inh 40 | TIM10 conf inactive
O=C(c1ccccc1)c1cccc(NC(=O)c2ccco2)c1	TIM10 inh 53 | TIM10 conf 60
Cc1ccccc1Cn1c(Cc2ccccc2)nc2ccccc21	TIM10 inh 42 (no result: PfHsp90 yeast 2) | TIM10 conf 45
Cc1cc(NC(=O)c2ccccc2)sc1C	TIM10 inh 52 | TIM10 conf 42
O=C1CC(c2cccc(Cl)c2)CC(O)=C1C=Nc1cccc(Cl)c1 (stereo unspecified)	TIM10 inh 79 | TIM10 conf 80
NC(=O)c1nsc(C(=O)N(c2ccccc2F)C(C(=O)NCc2ccccc2)c2ccc(O)cc2)c1N (stereo unspecified)	TIM10 inh 96 | TIM10 conf inactive
O=C(COc1ccc2c(c1)CCC2)N1CCc2ccccc21	TIM10 inh 45 (no result: PfHsp90 yeast 2) | TIM10 conf 37
Cc1csc(Nc2nc(N)c(C(=O)Nc3ccccc3)o2)n1	TIM10 inh 43 | TIM10 conf inactive
COc1cccc(/C=N/N=C(\N)c2nonc2N)c1O	none
O=C1NC2(C=Cc3c(ccc4ccccc34)O2)Oc2ccccc21 (stereo unspecified)	TIM10 inh 41 | TIM10 conf inactive
Clc1nc(-c2ccccc2)cc(-c2ccc(Br)cc2)n1	TIM10 inh 42 | TIM10 conf 33
COc1ccc(NC(=S)NCCSc2ccc(C)cc2)c(OC)c1	TIM10 inh 46 | TIM10 conf inactive
Cc1ccc(-c2csc(NC(=O)C3=NN(c4ccccc4)C(=O)CC3)n2)cc1	TIM10 inh 40 | TIM10 conf 33
